Measured values from PubChem BioAssay (Tox21).
Several values for one entry are separate records, joined by “and”; a condition that tells them apart may be missing. Equal entries are not always repeated. Inconclusive results are not listed. Entries that show only a call come without a potency. The source holds several records for some structures; these can differ, active in one and inactive in another. Activity calls are given as the source filed them. The call rests on the fitted dose curve; in most records, active means well fitted curve in the direction sought with a large enough effect in the repeat runs; inconclusive means weak or mixed curves; inactive means no such curve, though single readings can be large; an effect the other way counts as inactive or inconclusive.

Tests used:
[1] = A CellTox Green Cytotoxicity Assay to monitor cytotoxicity in HEK293 cells - 40 hour (AID 1224871); further: nearly all actives have a fitted effect of over 45% in size; further: potency means the concentration at half of the fitted maximal effect
Outline: (§1)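 Homogeneous no-lysis format: HEK293 cell suspension mixed with CellTox Green reagent, seeded, incubated 5 h at 37 C/5% CO2, then dosed by pintool with compound in DMSO.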

[2] = qHTS RealTime-Glo MT Cell Viability Assay in HepG2 cells - 8 hour (AID 1224873); further: nearly all actives have a fitted effect of over 55% in size
Outline: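 HepG2 cells mixed with RealTime-Glo MT reagents (NanoLuc plus cell-permeant prosubstrate) were seeded at 600 cells/well, incubated 5 h at 37 C/5% CO2, then pinned with compounds in DMSO; nonlytic luminescence tracked viability during 40 h treatment.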

[3] = A CellTox Green Cytotoxicity Assay to monitor cytotoxicity in HEK293 cells - 24 hour (AID 1224875); further: nearly all actives have a fitted effect of over 45% in size; further: potency means the concentration at half of the fitted maximal effect
Outline: as §1

[4] = A CellTox Green Cytotoxicity Assay to monitor cytotoxicity in HepG2 cells - 16 hour (AID 1224876); further: nearly all actives have a fitted effect of over 45% in size; further: potency means the concentration at half of the fitted maximal effect
Outline: (§2)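 Fluorescent DNA-binding dye, 600 HepG2 cells/well, 5 h preincubation then compound in DMSO; same plates read at 0–40 h, 37 C.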

[5] = qHTS RealTime-Glo MT Cell Viability Assay in HepG2 cells - 32 hour (AID 1224877); further: nearly all actives have a fitted effect of over 55% in size; further: potency means the concentration at half of the fitted maximal effect
Outline: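 HepG2 cells were seeded at 600 cells/well together with NanoLuc luciferase and a cell-permeant prosubstrate, preincubated 5 h at 37 C/5% CO2, then pin-dosed with compounds in DMSO. Nonlytic luminescence from viable cells was read at each time point.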

[6] = A CellTox Green Cytotoxicity Assay to monitor cytotoxicity in HepG2 cells - 24 hour (AID 1224878); further: nearly all actives have a fitted effect of over 45% in size; further: potency means the concentration at half of the fitted maximal effect
Outline: as §2

[7] = A CellTox Green Cytotoxicity Assay to monitor cytotoxicity in HepG2 cells - 40 hour (AID 1224879); further: nearly all actives have a fitted effect of over 40% in size; further: potency means the concentration at half of the fitted maximal effect
Outline: as §2

[8] = qHTS RealTime-Glo MT Cell Viability Assay in HEK293 cells - 0 hour (AID 1224880)
Outline: (§3)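 Measured as luminescence from the same continuously cultured HEK293 wells at successive time points (0, 8, 16, 24, 32, 40 h) after compound addition. Reagent present from seeding; dosing at 5 h; incubation 37 C.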

[9] = qHTS RealTime-Glo MT Cell Viability Assay in HEK293 cells - 40 hour (AID 1224874); details: RealTime-Glo luminescence; max response: stronger effect = lower value; further: nearly all actives have a fitted effect of over 50% in size; further: potency means the concentration at half of the fitted maximal effect
Outline: as §3

[10] = qHTS RealTime-Glo MT Cell Viability Assay in HEK293 cells - 16 hour (AID 1224872); further: nearly all actives have a fitted effect of over 50% in size; further: potency means the concentration at half of the fitted maximal effect
Outline: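 HEK293 cells were seeded at 600 cells/well together with NanoLuc luciferase and cell-permeant prosubstrate, preincubated 5 h at 37 C/5% CO2, then given compound in DMSO by pintool. Luminescence from viable-cell prosubstrate reduction was read repeatedly over 40 h.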

Compound	Potency [1]	Potency [2]	Potency [3]	Potency [4]	Potency [5]	Potency [6]	Potency [7]	Potency [8]	max response [9]	Potency [9]	Potency [10]
CCc1oc2ccccc2c1C(=O)c1cc(Br)c(O)c(Br)c1	inactive	inactive	inactive	inactive	inactive	inactive	inactive	inactive	–	–	–
CC(C)(C)C1CCC(CC2=C(O)c3ccccc3C(=O)C2=O)CC1 (stereo not given)	16.9 µM (active)	inactive	–	–	inactive	–	–	inactive	-30% (inactive)	–	–
Nc1nc2ccccc2n1Cc1ccc(F)cc1	inactive	inactive	inactive	inactive	inactive	–	23.9 µM (active)	–	–	–	–
COCCCC/C(=N\OCCN)c1ccc(C(F)(F)F)cc1	inactive	inactive	inactive	–	–	–	26.8 µM (active)	inactive	–	–	–
Cc1ccc(-n2nc(C(C)(C)C)cc2NC(=O)Nc2ccc(OCCN3CCOCC3)c3ccccc23)cc1	inactive	inactive	inactive	inactive	inactive	inactive	inactive	inactive	–	–	–
COc1ccc(-c2ccc3cc(C(=O)O)ccc3c2)cc1C12CC3CC(CC(C3)C1)C2	inactive	–	inactive	–	–	23.9 µM (active)	19 µM (active)	inactive	–	4.77 µM (active)	–
O=c1cc(-c2ccc(O)cc2)oc2cc(O)cc(O)c12	inactive and 43.6 µM (active)	inactive	inactive	inactive and 27.5 µM (active)	inactive	inactive and 34.7 µM (active)	38.9 µM (active)	inactive	–	–	–
NNc1nc(-c2ccc([N+](=O)[O-])cc2)cs1	inactive	–	inactive	inactive	–	inactive	inactive	inactive	–	24.5 µM (active)	–
CC(=O)S[C@@H]1CC2=CC(=O)CC[C@]2(C)[C@H]2CC[C@@]3(C)[C@@H](CC[C@@]34CCC(=O)O4)[C@H]12	inactive	–	inactive	inactive	–	–	54.9 µM (active)	inactive	–	–	–
Cc1[nH]nc2c1N=C(c1ccccc1Cl)c1cc([N+](=O)[O-])ccc1N2	inactive	inactive	inactive	inactive	inactive	inactive	inactive	inactive	–	–	–
O=c1[nH]sc2cc(Cl)ccc12	inactive	–	inactive	–	–	–	–	inactive	–	–	–
O=C(Nc1cccc([N+](=O)[O-])c1)c1cc2ccccc2cc1O	inactive	inactive	inactive	inactive	inactive	inactive	inactive	inactive	–	–	–
CCCCCCCCS(=O)C(C)Cc1ccc2c(c1)OCO2 (stereo not given)	inactive	inactive	inactive	inactive	inactive	inactive	inactive	inactive	–	–	–
CC1=C(C(=O)OC(C)C)C(c2cccc([N+](=O)[O-])c2)C(C(=O)OC2CN(C(c3ccccc3)c3ccccc3)C2)=C(N)N1 (stereo not given)	inactive	–	inactive	–	21.3 µM (active)	23.9 µM (active)	23.9 µM (active)	inactive	–	–	–
CCC1OCC(COc2ccc(Oc3ccccc3)cc2)O1 (stereo not given)	inactive	inactive	inactive	inactive	inactive	inactive	inactive	inactive	–	–	–
N#CSc1ccc(N)c([N+](=O)[O-])c1	–	inactive	inactive	inactive	inactive	inactive	–	inactive	–	49.3 µM (active)	43.9 µM (active)
C/C(=C(/OCCOc1ccc(Cl)cc1)c1ccc(Cl)cc1Cl)n1ccnc1	inactive	inactive	inactive	inactive	inactive	inactive	inactive	–	–	–	–
Cn1cc(C(=O)[C@@H]2CCc3nc[nH]c3C2)c2ccccc21	inactive	inactive	inactive	inactive	inactive	inactive	inactive	inactive	–	–	–
CCCCCCCCOc1ccccc1C(=O)Nc1ccc(C(=O)OCC[N+](C)(CC)CC)cc1	26.8 µM (active)	–	23.9 µM (active)	23.9 µM (active)	–	26.8 µM (active)	23.9 µM (active)	–	–	21.3 µM (active)	–
CCC(N)(CO)CO	–	inactive	inactive	–	inactive	inactive	inactive	inactive	11.9% (inactive)	–	inactive
Cc1[nH]cnc1C[C@H]1CCc2c(C)c3ccccc3n2C1=O	47.8 µM (active)	–	47.8 µM (active)	38 µM (active)	42.6 µM (active)	38 µM (active)	33.8 µM (active)	–	–	23.9 µM (active)	–
N/C(=N\N=C\c1ccc(Cl)cc1)N/N=C/c1ccc(Cl)cc1	23.9 µM (active)	–	23.9 µM (active)	21.3 µM (active)	–	21.3 µM (active)	23.9 µM (active)	–	–	–	–
NNc1nc(-c2ccccc2)cs1	inactive	–	inactive	–	inactive	inactive	inactive	inactive	–	–	–

Compound	Potency [1]	Potency [2]	Potency [3]	Potency [4]	Potency [5]	Potency [6]	Potency [7]	Potency [8]	max response [9]	Potency [9]	Potency [10]
Oc1ccc(C2(c3ccc(O)cc3)CC3CC2C2CCCC32)cc1 (stereo not given)	–	inactive	–	inactive	inactive	inactive	–	inactive	–	41.9 µM (active)	–
Cc1cccc2c1cc1ccc3cccc4ccc2c1c34	–	inactive	–	inactive	inactive	inactive	inactive	–	–	–	–
O=C(OCC(COC(=O)c1ccccc1)(COC(=O)c1ccccc1)COC(=O)c1ccccc1)c1ccccc1	–	–	–	inactive	inactive	inactive	inactive	inactive	–	48.9 µM (active)	43.6 µM (active)
CCC1=C[C@@H]2CN(C1)Cc1c([nH]c3ccccc13)[C@@](C(=O)OC)(c1cc3c(cc1OC)N(C)[C@H]1[C@@](O)(C(=O)OC)[C@H](OC(C)=O)[C@]4(CC)C=CCN5CC[C@]31[C@@H]54)C2	–	–	inactive	–	–	–	inactive	inactive	–	0.0067 µM (active)	23.9 µM (active)
Cc1c(C)c2c(c(C)c1OC(=O)CCC(=O)O)CC[C@@](C)(CCC[C@H](C)CCC[C@H](C)CCCC(C)C)O2	–	inactive	inactive	–	55.6 µM (active)	–	–	–	–	–	inactive
CCCCCCC[N+](CC)(CC)CCCCc1ccc(Cl)cc1	–	inactive	inactive	26.8 µM (active)	23.9 µM (active)	26.8 µM (active)	23.9 µM (active)	inactive	–	1.9 µM (active)	–
CN1CCN(CCC(=O)N2c3ccccc3Sc3ccc(C(F)(F)F)cc32)CC1	–	inactive	–	10.7 µM (active)	26.8 µM (active)	15.1 µM (active)	21.3 µM (active)	inactive	–	–	–
CCc1cc(SCc2sc(-c3ccc(C(F)(F)F)cc3)nc2CN2CCN(c3ccc(OC)cc3)CC2)ccc1OCC(=O)O	–	inactive	–	inactive	–	inactive	–	inactive	–	19.5 µM (active)	19.5 µM (active)
O=[N+]([O-])c1cc(Cl)c(Cl)c(Cl)c1Cl	–	inactive	–	inactive	inactive	–	–	inactive	–	–	inactive
O=CC=C(c1ccccc1)c1ccccc1	–	inactive	–	inactive	inactive	inactive	inactive	inactive	–	17.5 µM (active)	–
OCc1c[nH]c2ccccc12	–	–	–	inactive	inactive	inactive	–	–	–	–	–
CC(C)OC(=O)c1cc2c(OCC(O)CNC(C)(C)C)cccc2[nH]1 (stereo not given)	–	inactive	–	inactive	inactive	inactive	–	–	–	9.52 µM (active)	4.77 µM (active)
CCCCN(CCCC)c1ccc(C(=O)c2ccccc2C(=O)O)c(O)c1	–	inactive	–	inactive	inactive	–	–	–	-24.6% (inactive)	–	inactive
Fc1ccc(C(c2ccc(F)cc2)N2CCN(C/C=C/c3ccccc3)CC2)cc1	–	–	inactive	inactive	–	inactive	inactive	inactive	–	19 µM (active)	–
CCCCCCCCCCCCCCCC(=O)OC[C@H](O)[C@H]1OC(=O)C(O)=C1O	–	inactive	–	inactive	inactive	inactive	inactive	–	-4.9% (inactive)	–	inactive
COc1cc(-c2nc(NC(=O)c3cc4cc(C)cc(C)c4n3CC(=O)O)sc2CCC2CCCCC2)c(OC)cc1Cl	–	–	inactive	–	40 µM (active)	–	44.9 µM (active)	inactive	–	22.5 µM (active)	–
O=C(Nc1cccc(C(F)(F)F)c1)c1cc(Br)cc(Br)c1O	–	inactive	inactive	inactive	–	19.5 µM (active)	19.5 µM (active)	–	–	3.89 µM (active)	–
Nc1ccc(N)c2ccccc12	–	–	inactive	54.9 µM (active)	–	54.9 µM (active)	54.9 µM (active)	inactive	–	–	54.9 µM (active)
CN(C/C=C/C#CC(C)(C)C)Cc1cccc2ccccc12	–	inactive	–	inactive	inactive	inactive	inactive	inactive	–	–	–
CC(C)(C)CC(C)(C)c1ccc(OCCOCC[N+](C)(C)Cc2ccccc2)cc1	–	–	–	48.9 µM (active) and 19 µM (active)	34.6 µM (active) and 9.52 µM (active)	38.9 µM (active) and 15.1 µM (active)	24.5 µM (active) and 10.7 µM (active)	–	–	9.76 µM (active) and 8.49 µM (active)	24.5 µM (active) and 21.3 µM (active)
C/C=C1/C(=O)C[C@H]2[C@@H]3CCC4=CC(=O)CC[C@]4(C)[C@H]3CC[C@]12C	–	–	inactive	–	inactive	–	43.5 µM (active)	–	–	48.8 µM (active)	43.5 µM (active)
Cc1cc(C2CCCCC2)n(O)c(=O)c1	–	inactive	inactive	inactive	inactive	inactive	–	–	–	1.69 µM (active)	–
Oc1ccc2c(c1)-c1ccccc1C2	–	–	–	–	inactive	49 µM (active)	49 µM (active)	inactive	–	–	inactive
